# Screens from PubChem.
# KKLEB cytotox – reduces viability of KKLEB cystic fibrosis airway cells; KKLEB CF airway cells viability, ATPlite luminescence, overnight; hits give low values; cells stimulated with P. aeruginosa culture filtrate; activity change (cytotoxicity), % at 5 µM; hit rate 0.36% among 360,000;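 active means corrected activity change at or below -50% at 5 µM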
# Peg3 promoter – Peg3 promoter activity inhibition; HeLa PEG-Prom luciferase reporter, luminescence, overnight; inhibition, % at 20 µM; hit rate 1.7% among 360,000;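 active means inhibition of at least 50% at 20 µM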
# HIF-2a block – HIF-2a inhibition. inhibition, % at 18.8 µM. AID 624352. 786-0 RCC cells HIF-2a reporter, luciferase luminescence, overnight. hit rate 0.72% among 360,000;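 active means inhibition of the luminescence signal of 40% or more relative to plate controls, in a single-dose primary screen at 18.75 µM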
# CF NFkB block – inhibitors of cystic fibrosis induced NF-kB; inhibition, % at 5 µM; KKLEB NF-kB-GFP reporter, PAF-induced, GFP fluorescence overnight; hit rate 0.86% among 360,000;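 active means at least 50% inhibition at 5 µM, scaled per plate between neutral and stimulator controls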;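 further: PAF is a Pseudomonas aeruginosa culture filtrate used as stimulus; plate controls were PAF-stimulated DMSO wells for no effect and unstimulated DMSO wells for full effect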
# TWEAK-Fn14 inh – TWEAK-Fn14 signaling inhibition | TWEAK-stimulated Fn14 reporter cells, luciferase luminescence, 8 h | inhibition, % at 10 µM | hit rate 2% among 360,000; in the data active means inhibition above about 50%
# TROY signal inh – blocks TROY-dependent signaling in reporter cells. Q293 LMP1-TROYcd NF-kB luciferase reporter, 4 h. inhibition, % at 10 µM. hit rate 0.98% among 360,000. AID 1347056;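 active means compounds whose plate-normalised and pattern-corrected inhibition of the luciferase reporter signal at the single screening dose is 50% or more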
# * hit, by the source's call; . = no result given. Rows were chosen to be rich in hits. Some 4% of all compounds tested hit in one or more screens of this group.
SMILES,KKLEB cytotox,Peg3 promoter,HIF-2a block,CF NFkB block,TWEAK-Fn14 inh,TROY signal inh
CC1CCN(CCCNC(=O)C2CCN(S(=O)(=O)N3CCC4(CC3)OCCO4)CC2)CC1,-4,-4,6,8,6,-3
COc1ccc(NC(=O)C(c2ccc(C#N)cc2)n2c(=O)c(-c3cc4ccccc4[nH]3)nc3ccccc32)cc1 (stereo not given),.,.,-62,.,.,.
NC(N)=NN=C1c2ccccc2-c2ccccc21,8,-1,12,-16,-4,16
O=C(O)c1cccc(Nc2nc3ccccc3nc2NS(=O)(=O)c2ccc(F)cc2)c1,12,3,5,-2,13,21
O=C(CCCSc1nc2ccccc2[nH]1)N1CCN(c2ccc([N+](=O)[O-])cc2)CC1,-8,19,29,2,50*,37
Cc1cc(C)nc(NC(=O)/C=C/c2ccccc2Cl)n1,-4,-98,-137,5,-25,-42
NCCNc1ccc([N+](=O)[O-])c(Sc2nc3ccccc3[nH]2)c1,8,22,27,6,-1,-3
CCOC1=C2CN(S(=O)(=O)c3ccc(C)cc3)C(c3ccc(CC)cc3)CC2N(S(=O)(=O)c2ccc(C)cc2)C(c2ccc(CC)cc2)C1 (stereo not given),.,.,1,.,.,.
CC(=O)/C(C#N)=C1\NC(=O)C(Cc2ccccc2)S1 (stereo not given),0,-154,-31,-15,64*,3
O=C(OCc1cc2ccccc2[nH]c1=O)c1cccs1,13,-43,18,7,57*,43
CCCCCCCC(=O)OCC(O)CO (stereo not given),-60*,-12,-5,-8,-11,-7
N=c1oc2ccccc2cc1C(=O)Nc1ccccc1,-1,-40,-186,4,78*,-72
O=C(OCC(=O)c1ccccc1Cl)C1=NN(c2ccccc2)C(=O)CC1,-8,-59,-65,-6,-18,12
COC(=O)c1ccc(CSc2nnc(NC(=O)C3CC(=O)N(c4ccc5c(c4)OCCO5)C3)s2)cc1 (stereo not given),5,-3,11,-9,54*,44
COc1ccc(-c2cn3c4c(sc3n2)CCCC4)cc1,-67*,-58,-19,-10,73*,23
O=C(Cn1c(=O)n(-c2cccc(C(F)(F)F)c2)c(=O)c2sccc21)NCC1CCCO1 (stereo not given),-1,-4,6,6,8,-15
CSc1ccc(/C=N/NC(=O)c2sccc2C)cc1,-3,-181,-138,-5,55*,-41
O=C(CN1C(=O)c2ccccc2S1(=O)=O)c1ccc(O)c(O)c1,1,1,20,1,48,29
Oc1ccc(Nc2nc(-c3ccc4ccccc4c3)cs2)cc1,4,-170,-267,-12,76*,9
CC(=O)Oc1ccc2occ(-c3ccccc3)c2c1,7,-208,-106,38,54*,24
COc1cc(C(C)=O)ccc1OCC(=O)Nc1ccc(C)c(S(=O)(=O)N2CCCCCC2)c1,4,55*,29,11,84*,63*
CN(Cc1ccccc1F)c1ncnc2sccc12,-5,10,7,7,51*,20
Nc1nc(Nc2ccccc2)sc1C(=O)c1ccccc1,-20,91*,-381,87*,62*,20
CCCC(=O)NC(c1ccc2c(c1)OCO2)c1cc(Cl)c2cccnc2c1O (stereo not given),-8,55*,3,-11,18,8
CCC(C)Nc1ccc(NC(C)CC)cc1 (stereo not given),-37,65*,19,60*,69*,39
SMILES,KKLEB cytotox,Peg3 promoter,HIF-2a block,CF NFkB block,TWEAK-Fn14 inh,TROY signal inh
O=C(Nc1ccccc1)c1cc(C2CCCN(C(=O)C3CC3)C2)on1 (stereo not given),0,23,25,-1,93*,76*
O[C@H]1C[C@H](c2ccccc2)N(CC2CCCCC2)C[C@@H]1n1cc(C2CC2)nn1,-10,-11,-50,3,64*,-19
CCc1ccc(NC(=O)c2noc3c2CCCCC3)cc1,8,-262,-228,-4,-29,-44
O=C(O)Cc1cn(-c2ccccc2)nc1-c1ccccc1,2,1,10,-3,-5,1
N#CCCn1cc(/C=N/NC(N)=S)c(-c2ccc(-c3ccccc3)cc2)n1,6,31,15,-13,51*,13
O=C(NCC1CCCCC1)C1(CC2CC(c3ccc(Cl)cc3)=NO2)CCNCC1 (stereo not given),-21,97*,-149,19,-7,-43
CCN(C(=O)c1ccc(S(=O)(=O)N(C)C)cc1)C(C)C(=O)Nc1ccc(C)cc1 (stereo not given),-2,16,11,3,12,10
COc1ccc(NC(=O)N(C)[C@H]2C[C@H]3c4[nH]c5ccc(-c6ccc(OC)cc6)cc5c4CCN3C[C@H]2[C@H](C)O)cc1,1,98*,-62,22,-44,-13
COc1ccc(-c2nc3c(c(SCC(=O)Nc4cccc(O)c4)n2)Cc2c(CO)cnc(C)c2O3)cc1,2,19,5,12,12,2
COc1ccc(N(CC(=O)NN=C2CCN(C)CC2)S(=O)(=O)c2ccc(NC(C)=O)cc2)cc1,3,4,3,8,-15,10
COc1ccc(C(C)NC(=O)Nc2ccc(C(C)=O)cc2)cc1OC (stereo not given),8,-108,-148,-22,-10,-8
COc1ccccc1NC(=O)c1cc2cc(Br)ccc2cc1O,-33,-40,-53,49,67*,38
CC1CCN(c2ccccc2NC(=O)c2ccc(N3CCOCC3)c([N+](=O)[O-])c2)CC1,-54*,3,8,43,-21,-10
COc1ccccc1N=Nc1ccc(O)c2ncccc12,-20,20,-96,-2,42,65*
CC1CCCN(CCCNC(=O)c2ccc3c(c2)N(Cc2cccc(Cl)c2)C(=O)c2ccccc2S3=O)C1 (stereo not given),0,57*,8,2,0,-5
COc1cc(CNC(=O)c2cc(-c3cc(OC)ccc3Cl)n[nH]2)cc(OC)c1,0,7,-4,-5,3,10
COC(=O)[C@]12CCCCC=C1N(Cc1cccc3ccccc13)C(=O)[C@H](CC(=O)NCCC(C)C)C2,.,.,-19,.,21,29
Nc1ccc(O)c2c(=O)cc(-c3ccccc3Cl)oc12,-11,-239,-262,11,28,-59
CCn1cc(CNCc2cn(C)nc2-c2ccc(C3CCCCC3)cc2)cn1,8,68*,2,-5,-32,2
COc1ccc(C(=O)c2coc3ccc(O)cc23)cc1,8,-273,-134,16,56*,-9
CCn1c2nc(SCCN3CCOCC3)nnc2c2cc(C)cc(C)c21,7,26,10,-11,6,12
